This passage reports Potency results from PubChem BioAssay (Tox21).

Values joined by “and” are separate entries in the source; they are usually repeats but may differ in a detail not shown here. Equal entries are not always repeated. Where a structure was tested more than once in an assay, its records may differ in their call. Active and inactive are the calls of the source. Entries that show only a call come without a potency. Calls come from the whole dose curve; as a rule, active = well fitted activation curve with a large enough effect in the repeat runs; inconclusive = weak or mixed curves; inactive = flat fitted curve, though single readings scatter.
Potency is the fitted concentration of half-maximal effect.

This experiment can be described thus: A CellTox Green Cytotoxicity Assay to monitor cytotoxicity in HEK293 cells - 0 hour (AID 1224869). Note: nearly all actives have a fitted effect of over 50% in size. The note with it: CellTox Green fluorescence; series mostly up to 76.8 µM. An excerpt: National Center for Advancing Translational Sciences [NCATS]
NIH Chemical Genomics Center [NCGC]
U.S. Environmental Protection Agency [EPA]
National Institutes of Environmental Health Sciences [NIEHS]
National Toxicology Program [NTP]
Cell-based models are critical for drug discovery. Determining the natural cytotoxic effects resulting from test compounds is an essential research activity. A CellTox Green Cytotoxicity Assay to monitor cytotoxicity in real time of continues cell culture during 40 hours of the compound treatment was used to screen Tox21 10K library compounds in Hek293 cells. CellTox Green Cytotoxicity Assay is a nonlytic, homogeneous, biofluorescent method to measure cytotoxicity in cell culture after experimental manipulation. The assay system uses a proprietary asymmetric cyanine dye that is excluded from viable cells but preferentially stains the dead cell's DNA. […] Viable cells produce no appreciable increases in fluorescence. Therefore, the fluorescence signal produced by the binding interaction with dead cell DNA is proportional to cytotoxicity.
The mixture of Hek293 cell suspension and reagents were dispensed at 600cells/6 ul/well in 1536-well tissue culture treated black solid bottom plates using a Multidrop dispenser. After the assay plates were incubated at a 37 C/5% CO2 incubator for 5 hours, 23 nL of compounds dissolved in DMSO, positive and negative controls was transferred to the assay plate by a pintool work station. The plates were incubated at 37 C for 40 hours. The fluorescence intensity were measured at 0h, 8h, 16h, 24h, 32h and 40h time points using ViewLux plate reader during compound treatment.
Consider `OCCO`, for which the Potency entry is “inactive”.

Turning to `Nc1ccccc1N`, the Potency was 50.1 µM (active).

On to `CCCCc1oc2ccccc2c1C(=O)c1cc(I)c(OCCN(CC)CC)c(I)c1`, for which the Potency result was “inactive”.

Take `Nc1ncn([C@@H]2O[C@H](CO)[C@@H](O)[C@H]2O)c(=O)n1`: the Potency entry was “inactive”.

`COC(=O)c1ccccc1`: the Potency entry is “inactive”.

For the molecule `CCCCCCCCCC(=O)OC`, the Potency entry is “inactive”.

As to `NNc1ccc(C(=O)O)cc1`, the Potency entry was “inactive”.

`CN(C)c1nc(N(C)C)nc(N(C)C)n1`: the Potency result is “inactive”.

With `Nc1ncnc2nc[nH]c12`, the Potency entry was “inactive”.

Regarding `O=CCCCC=O`, the Potency entry was “inactive”.

Regarding `c1cc(N(CC2CO2)CC2CO2)ccc1OCC1CO1` (stereo not given), the Potency entry was “inactive”.

`Cc1ccc(C(=O)c2cc(O)c(O)c([N+](=O)[O-])c2)cc1`: the Potency result is “inactive”.

For the molecule `CC(C)OC(=O)C(C)(C)Oc1ccc(C(=O)c2ccc(Cl)cc2)cc1`, the Potency result is “inactive”.

Consider `C#C[C@]1(O)CC[C@H]2[C@@H]3CCc4cc(OC)ccc4[C@H]3CC[C@@]21C`, for which the Potency entry was “inactive”.

As for `Brc1cc(Oc2cc(Br)c(Br)c(Br)c2Br)c(Br)c(Br)c1Br`, the Potency result was “inactive”.

Consider `O=[N+]([O-])c1ccc2c(c1)Cc1ccccc1-2`, for which the Potency entry was “inactive”.

In the case of `Cc1ccc2c(n1)Oc1ccc(C(C)C(=O)OCC(=O)N(C)C)cc1C2` (stereo not given), the Potency result was “inactive”.

Regarding `CN(C)CCN(Cc1cccs1)c1ccccn1`, the Potency entry is “inactive”.

`CCC(C)OC(=O)c1ccc(O)cc1` (stereo not given): the Potency result is “inactive”.

Turning to `CC(C)Oc1ccc2c(=O)c(-c3ccccc3)coc2c1`, the Potency result is “inactive”.

In the case of `O=C(Nc1ccc([N+](=O)[O-])cc1Cl)c1cc(Cl)ccc1O`, the Potency result was “inactive”.

On to `O=Cc1ccccc1O`, for which the Potency entry was “inactive”.

Turning to `Cc1cccc(C(=O)O)c1`, the Potency result was “inactive”.

As for `O=CCc1ccccc1`, the Potency result was “inactive”.

Consider `CC(C)OB(OC(C)C)OC(C)C`, for which the Potency entry was “inactive”.

Consider `CC(C)OC=O`, for which the Potency result is “inactive”.

Take `CC(C(=O)O)c1cccc(C(=O)c2ccccc2)c1` (stereo not given): the Potency result is “inactive”.

Take `O=C(Nc1ccc(Cl)cc1)Nc1ccc(Cl)c(Cl)c1`: the Potency result is “inactive”.

Consider `O=P(O)(O)O`, for which the Potency result was “inactive”.

Consider `CC(=O)O[C@]1(C(C)=O)CC[C@H]2[C@@H]3C=C(Cl)C4=CC(=O)[C@@H]5C[C@@H]5[C@]4(C)[C@H]3CC[C@@]21C`, for which the Potency result is “inactive”.

Take `Nc1ccc(Nc2ccccc2)cc1`: the Potency entry was “inactive”.

For `CCCc1c(OCCCCc2nn[nH]n2)ccc(C(C)=O)c1O`, the Potency result was “inactive”.

As to `O=C1OC2(c3cc(Br)c(O)c(Br)c3Oc3c2cc(Br)c(O)c3Br)c2c(Cl)c(Cl)c(Cl)c(Cl)c21`, the Potency was 43.7 µM (active) and 26.5 µM (active).

Regarding `CCOC(=O)C(C#N)=C(c1ccccc1)c1ccccc1`, the Potency result was “inactive”.

On to `O=C(COc1ccc(Cl)cc1)N1CCN(Cc2ccc3c(c2)OCO3)CC1`, for which the Potency result was “inactive”.

As for `Clc1nc(Cl)c(Cl)c(Cl)c1Cl`, the Potency entry is “inactive”.

As for `CC1=CC2C3CC(C=C3C)C2C1` (stereo not given), the Potency result is “inactive and 38.9 µM (active)”.

As for `NC=O`, the Potency result is “inactive”.

`CCCCC(CC)COC(=O)c1ccc(N(C)C)cc1` (stereo not given): the Potency result was “inactive”.

`O=C(c1ccccc1)c1ccc(O)cc1O`: the Potency entry is “inactive”.
